For 58 compounds, max activation results are on record in PubChem BioAssay AID977607 (Broad Institute, 2014).

Hit rate of the full screen: of about 1,500 compounds, about 460 (31%) were called active. Roughly 1% stayed inconclusive and do not appear here. These entries were drawn from the full list. Results with a measured potency or affinity are listed apart. Values without a mark were called inactive.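 The calls were made as follows: active = curve reaches 40% activation over neutral controls at an AC40 no higher than the top valid tested concentration; inconclusive = no clear call, values can overlap the other calls; inactive = signal moving opposite to the expected increase, and the rest.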

A short description of this assay: activators of glucose-dependent insulin secretion, dose response, cell-based, INS-1E, Gaussia luciferase, luminescence, cherry-pick, set 2 (AID 977607).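 Also: 0% = median of the plate neutral control wells.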 As to conditions: INS-1E GLuc insulin secretion reporter, 2-3 h, stronger effect = higher value; at 35 µM, 100% = signal doubled over neutral wells unless noted.
Consider `CCSc1ccc2nnc(-c3ccc(F)cc3)n2n1`, for which the max activation was -17.1% [at 0.135 µM, 100% = signal doubled over neutral wells]. To `C=CCNc1sc(C(=O)C2CC2)c(N)c1C#N` belongs -24.8% [at 0.0016 µM, 100% = signal doubled over neutral wells]; to `COCCNc1nc(NC(C)C)nc2ccsc12`, -19.2% [at 0.046 µM, 100% = signal doubled over neutral wells]. For `COc1ccc(Nc2nc(NCc3cccs3)nc3ccsc23)cc1OC`, the max activation is -40.6%. Then `Cc1cc(NC(=O)COC(=O)c2oc3c(Cl)cccc3c2C)no1`, with -17.9% [at 11 µM, 100% = signal doubled over neutral wells]. In the case of `CCCOC(=O)Nc1ccc(S(=O)(=O)Nc2ncccn2)cc1`, the max activation was -14.1% [at 11 µM, 100% = signal doubled over neutral wells].

Consider `CCOC(=O)c1cnc2ccc(OCC)cc2c1N1CCN(c2ccccc2)CC1`, for which the max activation is -39.9%.

For the compound `O=C(c1cccc(F)c1)N1CCCc2ccccc21`, the max activation is -18.1% [at 0.015 µM, 100% = signal doubled over neutral wells]. With `CCOc1nc(Nc2ccccc2F)nc(OCC)n1`, the max activation is -23.2% [at 0.0016 µM, 100% = signal doubled over neutral wells]. Regarding `COc1nc(Nc2ccccc2)nc(OC)n1`, the max activation was -12% [at 0.0016 µM, 100% = signal doubled over neutral wells]. To `COc1ccc(S(=O)(=O)Nc2cccc(-c3ccc4nncn4n3)c2)cc1F` belongs -16.1% [at 0.046 µM, 100% = signal doubled over neutral wells]; to `C=CCOc1cccc(C(=O)N2CCC(CCC(=O)NC3CC3)CC2)c1`, -8.53% [at 1.2 µM, 100% = signal doubled over neutral wells]. Consider `C[C@@H]1CN([C@@H](C)CO)C(=O)c2cc(Br)cnc2O[C@H]1CN(C)C(=O)C1CC1`, for which the max activation is -19.6% [at 0.0016 µM, 100% = signal doubled over neutral wells]. For `NC(=O)C1CCN(c2nc(-c3ccccc3)nc3ccccc23)CC1`, the max activation was -15.2% [at 3.8 µM, 100% = signal doubled over neutral wells]. `Cc1ccccc1Nc1c(-c2ccncc2)nc2ccc(Cl)cn12`: the max activation is -30.7%. For `CCOC(=O)c1sc2nc(-c3ccccc3)ccc2c1N`, the max activation is -12.9%. Then `COc1ccc(C(=O)c2ccc(OC)c(OC)c2)cc1`, with -16.7% [at 0.42 µM, 100% = signal doubled over neutral wells]. Then `C[C@@H](NC(=O)C[C@@H]1C[C@@H]2c3cc(NC(=O)Nc4ccccc4F)ccc3O[C@@H]2[C@@H](CO)O1)c1ccccc1`, with 34.4% [at 0.015 µM, 100% = signal doubled over neutral wells]; and `COc1ccc(-n2c(=S)[nH]c3cc(C(=O)Nc4ccc(OC)c(OC)c4)ccc3c2=O)cc1`, with -16.1% [at 0.0016 µM, 100% = signal doubled over neutral wells]. Then `COc1ccc(C(=O)Nc2cccnc2Cl)cc1OC`, with -21.1% [at 0.0016 µM, 100% = signal doubled over neutral wells]; and `O=S(=O)(c1ccc(-c2csc(Nc3ccc(Br)cc3)n2)cc1)N1CCCC1`, with -14.1% [at 0.42 µM, 100% = signal doubled over neutral wells].

Consider `O=C(Cc1csc(NC(=O)c2ccccc2)n1)NO`, for which the max activation was -12.5% [at 0.42 µM, 100% = signal doubled over neutral wells]. Then `CS(=O)(=O)N1CCCCC1c1cc(C(=O)Nc2cccc3c2CCCC3)no1` (stereo not drawn), with -21.9% [at 0.0016 µM, 100% = signal doubled over neutral wells]; and `Cc1ccc(S(=O)(=O)NCc2csc(-c3cccs3)n2)cc1`, with -16% [at 0.42 µM, 100% = signal doubled over neutral wells]. To `COc1ccc(CCN(C)C(=O)C(CCSC)NC(=O)c2ccco2)cc1OC` (stereo not drawn) belongs 35.3%; to `Nc1nc(N)nc(-c2ccc(Cl)cc2)n1`, 24.3%. As to `CC(C)(C)NC(=O)N1c2ccccc2Sc2ccccc21`, the max activation is -17.6% [at 0.42 µM, 100% = signal doubled over neutral wells]. Take `CC(=O)c1c(C)oc2ccc(NS(=O)(=O)c3ccc(F)cc3C)cc12`: the max activation is -28.4%. Turning to `CS(=O)(=O)c1nc(S(=O)(=O)c2ccc(Cl)cc2)c(N2CCCCCC2)s1`, the max activation is -34.1%. Then `Cc1nc2ccccc2c(=O)n1CCCN1CCOCC1`, with -15.9% [at 0.046 µM, 100% = signal doubled over neutral wells]; and `Cc1ccc2c(c1)c(-c1ccccc1)nc1nncn12`, with -21.1% [at 1.2 µM, 100% = signal doubled over neutral wells]; and `COc1nc(-c2ccccc2)c2cc(C)ccc2n1`, with 42.4% [at 1.2 µM, 100% = signal doubled over neutral wells]. To `CCN(CC)C(=O)n1c(Cc2ccccc2)nc2ccccc21` belongs -14.4% [at 0.005 µM, 100% = signal doubled over neutral wells]. On to `CCCc1cc2c(OC)ccc(O)c2c(=O)n1C`, for which the max activation was -19.2% [at 0.42 µM, 100% = signal doubled over neutral wells]. To `CCOc1ccc(NC(=O)[C@@H](NC(=O)OCc2ccccc2)[C@@H](C)CC)cc1` belongs -32.5% [at 11 µM, 100% = signal doubled over neutral wells]. Then `CCCNC(=O)c1ccccc1NC(=O)COc1ccc(OC)cc1`, with -16% [at 11 µM, 100% = signal doubled over neutral wells]; and `COc1ccc(CCNC(=O)CCn2c(=O)c3ccccc3n(CC(=O)NCC3CCCO3)c2=O)cc1OC` (stereo not drawn), with 20.3% [at 0.135 µM, 100% = signal doubled over neutral wells]; and `CCN(CC)C(=O)Cn1c(=O)oc2ccccc21`, with -21.2%.

As to `Cc1nccn1-c1ncnc2sc3c(c12)CCCC3`, the max activation was -26.7% [at 0.046 µM, 100% = signal doubled over neutral wells].

Turning to `COc1ccc(/C=N/NC(=O)CN(C2=NS(=O)(=O)c3ccccc32)c2ccccc2)cc1OC`, the max activation is 23.5%. Then `CCOC(=O)N1CCN(C(=O)COc2ccccc2OC)CC1`, with 19.9% [at 11 µM, 100% = signal doubled over neutral wells]; and `C=CCc1ccc(OCCOc2ccc(/C=N/n3cnnc3)cc2OCC)c(OC)c1`, with -24.1% [at 0.046 µM, 100% = signal doubled over neutral wells].

`COc1ccc(/C=N/NS(=O)(=O)c2ccccc2)cc1OC`: the max activation was 16.8%.

Regarding `Cc1cc(C)c2c(C)nn(C3CCCCC3)c2n1`, the max activation was 20.5%. To `CSc1ccc(C(=O)C2CCCN(C(=O)c3ccc4c(c3)no[n+]4[O-])C2)cc1` (stereo not drawn) belongs -36.5%; to `COc1ccc(-c2nc(C(=O)O)cs2)cc1OC`, 28.2% [at 0.42 µM, 100% = signal doubled over neutral wells]; to `C=CCn1cnc2scc(-c3ccc(OC)cc3)c2c1=O`, -14.9% [at 1.2 µM, 100% = signal doubled over neutral wells]. To `CCOc1ccc(-c2nc(CSc3nnc(N)s3)cs2)cc1OC` belongs 23.2%; to `COc1ccc(C(=O)O/N=C(\N)c2ccc(OC)c(OC)c2)cc1`, -23.3% [at 0.135 µM, 100% = signal doubled over neutral wells]; to `COc1ccc(CC(=O)O/N=C(\N)c2ccccc2)cc1OC`, -13.5% [at 0.005 µM, 100% = signal doubled over neutral wells]. Consider `CC(=O)NCCc1nc2ccccc2n1CCOc1cccc(C)c1`, for which the max activation was -27.1%. For `COc1ccc(OCC(=O)NNC(=O)Cn2c(=O)cnc3ccccc32)cc1`, the max activation is -15.3% [at 1.2 µM, 100% = signal doubled over neutral wells]. To `O=C(c1ccccc1)c1ccc2ccccc2n1` belongs -22.9% [at 0.0016 µM, 100% = signal doubled over neutral wells]; to `O=C(Nc1ccccc1Oc1ccsc1C(=O)O)c1ccccc1F`, 23.2% [at 0.42 µM, 100% = signal doubled over neutral wells].

In the case of `Cc1cc(C)cc(C(=O)NC(=S)Nc2ccc(-c3cc4ccccc4oc3=O)cc2)c1`, the max activation is 14.9%. `O=C(NCC1CCCO1)C1CCC(N2C(=O)c3ccccc3C2=O)CC1` (stereo not drawn): the max activation was 17.8% [at 11 µM, 100% = signal doubled over neutral wells]. To `CC1CCN(C(=O)c2cccc(S(=O)(=O)N3CCN(c4ccccc4)CC3)c2)CC1` belongs 35.2% [at 0.0016 µM, 100% = signal doubled over neutral wells]; to `CN1CCN(NC(=O)c2cccc(S(=O)(=O)N3CCCCCC3)c2)CC1`, 33% [at 1.2 µM, 100% = signal doubled over neutral wells].
